The list is not random: actives were taken first. Their share in the collection is about 2.8%.
ERb SRC1 inh = inhibitors of ERβ-SRC1 coactivator interaction, primary screen, biochemical, TR-FRET, ERβ LBD, SRC-1 peptide; Estrogen receptor beta (Homo sapiens), Q92731; TR-FRET ER-beta LBD / SRC1-Cy5 peptide binding; receptor agonist-loaded with 1 µM estradiol; inhibition, % at 25.6 µM; 1.3% of 86,000 active; AID 633, 2007;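 active = compounds whose percent inhibition of the receptor-coactivator binding signal exceeds about 50% in the single-dose screen, limit read from the data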;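 also: 0% = receptor plus peptide wells without compound and 100% = peptide-only wells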
ERa SRC1 inh = ERα–SRC-1 coactivator interaction inhibitors, primary screen, biochemical, TR-FRET, ERα LBD, estradiol-bound; Estrogen receptor (Homo sapiens), P03372; TR-FRET ER-alpha LBD / SRC-1 peptide; inhibition, % at 25.6 µM; 1.7% of 86,000 active; AID 629, 2007; in the data active = inhibition above about 50%;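 also: 0% = receptor plus peptide control and 100% = peptide only without receptor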
Target sequence (P03372 whole entry, looked up, the tested form may be a part): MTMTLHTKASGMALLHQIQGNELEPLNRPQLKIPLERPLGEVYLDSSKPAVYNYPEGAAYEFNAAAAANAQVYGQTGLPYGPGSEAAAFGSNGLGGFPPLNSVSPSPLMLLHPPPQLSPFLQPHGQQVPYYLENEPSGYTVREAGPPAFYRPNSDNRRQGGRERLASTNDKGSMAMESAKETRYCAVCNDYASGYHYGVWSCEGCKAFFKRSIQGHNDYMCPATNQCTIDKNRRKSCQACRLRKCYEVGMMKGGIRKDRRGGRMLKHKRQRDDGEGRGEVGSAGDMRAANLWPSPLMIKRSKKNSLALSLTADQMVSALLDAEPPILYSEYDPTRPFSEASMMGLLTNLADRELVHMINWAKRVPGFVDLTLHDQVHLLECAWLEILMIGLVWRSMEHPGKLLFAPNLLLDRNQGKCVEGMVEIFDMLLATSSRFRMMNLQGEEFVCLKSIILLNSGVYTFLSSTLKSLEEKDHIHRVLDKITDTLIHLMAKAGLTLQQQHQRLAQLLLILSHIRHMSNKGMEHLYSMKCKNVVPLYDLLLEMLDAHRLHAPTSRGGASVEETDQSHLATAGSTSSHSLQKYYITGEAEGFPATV
EphB4 antag = EphB4-ephrin-B2 interaction antagonists, primary screen, biochemical, TNYL-RAW peptide probe, fluorescence polarization | 0.15% of 97,000 active | Ephrin type-B receptor 4 (Homo sapiens), P54760 | inhibition, % at 7 µM | EphB4 LBD / TNYL-RAW-Alexa532 peptide;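 active = inhibition above the screen-wide mean inhibition plus 3 SD, cut at about 15% in these data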;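 also: 0% = DMSO wells and 100% = excess unlabeled TNYL-RAW peptide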
ERa SRC1 pot = enhancers of ERα–SRC-1 coactivator binding, primary screen, biochemical, TR-FRET, ERα LBD, low estradiol; TR-FRET ERalpha-LBD/SRC-Cy5 coactivator binding, 2 h; 100 = basal binding, no effect; coactivator binding (% of control), % at 25.6 µM; 1.3% of 86,000 active; in the data active = activity above about 200%;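 also: binding measured in presence of low estradiol as agonist stimulus; 0% = peptide alone without receptor and 100% = receptor with peptide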
Numbers without * were called inactive; x = not tested or not shown; [ ] = another dose, or the depositor's remark.

SMILES	ERb SRC1 inh	ERa SRC1 inh	EphB4 antag	ERa SRC1 pot
O=C(CSc1nc2ccccc2c2nc3ccccc3n12)NCc1ccco1	48	74*[fluorescence artefact?]	5	92
Clc1ccc(Nc2nc(-c3ccncc3)cs2)cc1	44	76*	-9	117
CC(=O)NC(C)C(=O)OCC(=O)Nc1ccc(Br)cc1 (stereo not given)	36	78*	-1	109
Cc1cc(=O)[nH]c(SCC(=O)Nc2nc3c(s2)CCCC3)n1	78*	1	-7	107
Cc1cc(C(=O)CSc2nnc(-c3ccc(OC(F)F)cc3)o2)c(C)n1Cc1cccs1	44	55*[fluorescence artefact?]	-3	150
CCOc1cc2[nH]c(=O)n(CCC(=O)N3CCN(c4ccccc4OC)CC3)c(=O)c2cc1OCC	1	-4	-1	102
COc1cccc(/C=C2\N=C(c3c(-c4ccccc4)noc3C)OC2=O)c1OC	39	68*	2	87
CCOC(=O)c1c(C)[nH]c(C(=O)CSc2nnnn2-c2ccc(C)cc2)c1C	0	-2	-5	123
Cn1nc([N+](=O)[O-])c2c(-c3nc4ccccc4s3)c(N)n(C3CCCCC3)c2c1=O	65*	93*	8	4
O=c1c2ccccc2nc(-c2ccoc2)n1CCc1ccccc1	-8	-7	16*	94
O=C(Nc1nc2ccccc2s1)c1cc2c(s1)-c1ccccc1OC2	46	71*	2	177
Cc1c(Cl)cccc1NC(=O)C1NC(=O)CC1c1ccccc1 (stereo not given)	-3	6	-8	93
Cc1ccc2c(CC(=O)OCc3csc(C)n3)coc2c1	5	4	-6	115
CCOc1ccc(NC(=O)C(C)Oc2ccccc2C(=O)Nc2ccc(C)c(Cl)c2)cc1 (stereo not given)	x	x	17*	x
O=C(Nc1ccccc1C(=O)O)c1ccccc1	51*	39	-4	80
CCOC(=O)CSc1n[nH]c(NC(=O)c2cccc(C(F)(F)F)c2)n1	x	x	-6	x
Cc1ccc(S(=O)(=O)C(C)C(=O)c2ccc3c(c2)OCCO3)cc1 (stereo not given)	-9	7	2	108
COc1ccc(-c2c3c(nc4sc(C(=O)Nc5cc(C)on5)c(N)c24)CCC3)cc1	1	-5	3	182
O=C(O)Cn1nnnc1SCC(=O)Nc1ccc(OC(F)(F)F)cc1	3	-12	-2	105
CCc1ccc2c(COC(=O)c3n[nH]c4ccccc34)cc(=O)oc2c1	18	32	-4	161
Cc1[nH]n(-c2ccccc2)c(=O)c1C1(C(F)(F)F)C(=O)N(c2ccccc2)C2=C1C(=O)CC(C)(C)C2 (stereo not given)	5	5	-4	103
O=C1CCCc2c1[nH]c1c(Br)cccc21	-15	0	3	101
O=C1CC(C(F)(F)C(F)(F)C(F)(F)C(F)F)=Nc2ccccc2N1	11	-3	-3	101
COc1cccc(-n2nnnc2SCC(=O)Nc2ccc3c(c2)OCCO3)c1	x	x	0	x
O=C(Nc1cccc(-c2cnc3ccccc3n2)c1)c1cccc(NC(=O)c2ccco2)c1	35	59*	0	244*[fluorescence artefact?]
SMILES	ERb SRC1 inh	ERa SRC1 inh	EphB4 antag	ERa SRC1 pot
N#Cc1cc(C#N)c(N2CCN(c3ccccn3)CC2)nc1N	x	x	0	x
Cc1ccc(SCC(=O)NCCSC(C)(C)C)cc1	-4	15	-8	107
Nc1cc(=O)nc(SCC(=O)Nc2cccc3ccccc23)n1CCc1ccccc1	x	x	-3	x
O=C(NCCc1ccccc1)c1ccc2nc(-c3ccco3)c(-c3ccco3)nc2c1	88*[fluorescence artefact?]	86*[fluorescence artefact?]	2	27
CCCC1=C(C(=O)OCC)C(c2cc(Cl)cc(OC)c2OCC(=O)OCC)NC(=O)N1 (stereo not given)	-6	25	-8	106
COc1cc(OC)cc(-c2nc(-c3ccccc3OC)no2)c1	-5	-2	1	488*[fluorescence artefact?]
Cc1ccc2oc(=O)c3cc(C(=O)N4CCN(C(=O)c5ccco5)CC4)sc3c2c1	-21	3	x	97
CCOC(=O)c1cn2c3c(c(F)c(F)c(F)c3c1=O)SC(N1CCCC1)=N2	-15	14	x	268*[fluorescence artefact?]
Cc1ccccc1Nc1nc(N)nc(CSc2nc3ccccc3c(=O)n2C)n1	-9	78*	2	108
O=c1[nH]c2ccc(Cl)cc2c(O)c1-c1ccccc1	x	x	-10	x
NC1=CC(=O)c2cccc3cccc1c23	76*[fluorescence artefact?]	86*[fluorescence artefact?]	13	59
CC(=O)c1ccc(NCC(=O)N2CCN(c3ccccc3)CC2)cc1	57*	85*	4	59
O=C(Nc1nn[nH]n1)C12CC3CC(CC(C3)C1)C2	1	-9	5	105
N=c1c(S(=O)(=O)c2ccccc2)cc2c(=O)n3ccccc3nc2n1CCN1CCOCC1	0	-3	6	129
O=C(NCc1ccco1)C1CN(S(=O)(=O)c2ccccc2)CCN1S(=O)(=O)c1ccccc1 (stereo not given)	19	33	5	105
N#CCCS(=O)(=O)c1nnnn1-c1ccccc1	58*	61*	0	78
CCn1c(NCc2cccs2)nc2ccccc21	-11	67*[fluorescence artefact?]	3	96
O=c1c2[nH]c3ccccc3c2ncn1CCC1=CCCCC1	45	3	-7	308*[fluorescence artefact?]
Cc1ccc(N(c2ncnc(N)c2[N+](=O)[O-])C2CCCCC2)cc1	x	x	0	x
Cc1cc(-c2nnc3sc(-c4ccc(Cl)cc4Cl)nn23)n[nH]1	25	23	0	360*
Cc1ccc(NC(=O)CN2C(=O)S/C(=C/c3ccc(-c4cc(C(=O)O)ccc4C)o3)C2=O)cc1C	73*	66*	11	237*[fluorescence artefact?]
Cc1cc(C(=O)CSc2nnc(-c3ccco3)o2)c(C)n1Cc1ccco1	41	54*[fluorescence artefact?]	-6	177
CCC1CC2CC(NC(C)=O)C1C2 (stereo not given)	-8	-4	-2	94
CCOC(=O)c1cn(-c2ccc(F)c(F)c2)c2c(F)c(F)c(F)c(F)c2c1=O	x	x	-1	x
CCCCC(CC)Cn1c2nc3ccccc3nc2c2c(=N)oc(C)nc21 (stereo not given)	44	21	4	267*[fluorescence artefact?]
SMILES	ERb SRC1 inh	ERa SRC1 inh	EphB4 antag	ERa SRC1 pot
COc1cc(S(=O)(=O)Nc2c(C)cc(C)cc2C)ccc1Cl	63*[fluorescence artefact?]	-1	-1	91
Cc1ccc(SCCC(=O)NCCSCc2ccccc2C)cc1	x	x	-1	x
COc1ccc(-c2noc(CCC(=O)Nc3cccc(C)c3)n2)cc1	-8	-13	1	108
COc1cccc2sc(Nc3nnc(-c4ccc(F)cc4)o3)nc12	25	65*	-6	74
Cn1c(N2CCCCC2)cc(=O)n(C)c1=O	96*[fluorescence artefact?]	-13	2	104
COc1ccc(Cl)cc1-c1nc(-c2ccncc2)no1	34	30	10	268*
COCCn1c(C)cc(C(=O)CSc2ccc3ccccc3n2)c1C	x	x	-3	x
C=CCc1ccc(OCCCCCN2CCOCC2)c(OC)c1	-6	-9	2	101
Cc1ccccc1S(=O)(=O)Nc1nc2ccccc2nc1N1CCOCC1	-1	-28	-7	101
Cc1c(C)n(C(=O)CSc2nc3ccccc3[nH]2)c2ccccc12	21	55*[fluorescence artefact?]	-5	17
